# Results: PubChem BioAssay
# “And” between values parts separate entries of the source, which are not always exact repeats. Identical values can stand only once. The source made the active and inactive calls.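 How the source made its calls, unless noted: active means compounds whose cell count with miR-34 switched on is under 0.7 times the count with it off; inactive means the rest.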
# Assays:
# [1] = Wnt pathway potentiators raising nuclear beta-catenin – imaging, WNT3A-conditioned medium, mouse C2C12, NPC library, primary screen (AID 1117326; in the data active means nuclear beta-catenin stimulation mostly above about 4.2%, no sharp cut-off; inactive means mostly below about 10%); details: stronger effect = higher value
# [2] = stimulators of insulin release from INS-1E, primary screen, cell-based, 5 mM glucose, NPC library (AID 1117329;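 active means compound raises insulin release from rat beta cells at 5 mM glucose, no numeric limit stated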); details: rat INS-1E insulin secretion, at 10 µM, stronger effect = higher value
# [3] = growth inhibition of GSK3B-pretreated HCT116 cells – cell-based, CellTiter-Glo, 0.2 to 20 µM (AID 1117336;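 active means compounds lowering colon cancer cell viability after pretreatment blocking the GSK3B kinase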); details: HCT116 viability after GSK3B inhibitor, at 20 µM, stronger effect = higher value
# [4] = inhibition of endothelial tube formation, primary screen, imaging, VEGF stimulated, CD31 staining, tube area, NPC library (AID 1117340;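 active means compound that reduces growth-factor-driven endothelial tube area in a mixed cell culture, no cutoff stated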); details: VEGF-stimulated ADSC/ECFC co-culture, at 10 µM, stronger effect = higher value
# [5] = GLP1 release stimulators, primary, NCI-H716, NPC library (AID 1117341;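 active means compound raises GLP1 secretion from the human gut endocrine cells, with no numeric limit stated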); details: NCI-H716 cells, at 10 µM, stronger effect = higher value
# [6] = HCT116 colon cancer cell growth inhibition, primary screen, CellTiter-Glo luminescence, NPC library (AID 1117342;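 active means compounds that lower survival of HCT116 colon cancer cells in the luminescence readout, no numeric limit stated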); details: at 20 µM (top of the series)
# [7] = reduced SW480 viability measured with CellTiter-Glo, NPC library, primary (AID 1117343;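 active means compounds that lower viability of the colon cancer cells in the luminescence readout, with no numeric limit stated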); details: CellTiter-Glo luminescence; at 20 µM (top of the series) unless noted
# [8] = NPC library primary testing for decreased DLD-1 cell viability via CellTiter-Glo (AID 1117346;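 active means compounds that lower survival of DLD-1 colon cancer cells in the luminescence readout, no cutoff given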); details: DLD-1 viability, CellTiter-Glo luminescence; at 20 µM (top of the series)
# [9] = EMT-state selective cytotoxicity in co-culture – imaging, PC-3E GFP, TEM4-18 mCherry, primary screen (AID 1345086;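 active means compounds killing one labelled cell type while sparing the other, by normalised counts and ratio limits, not self-fluorescent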;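 on all read-outs here: cells exposed to compound for 72 h before imaging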;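 on red/green cell ratio (normalised): normalised mesenchymal count divided by normalised epithelial count so high means epithelial killing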); details: PC-3E GFP / TEM4-18 mCherry co-culture, imaging cell counts, at 1 µM; for red/green cell ratio (normalised): actives lie on both sides, counts scaled to control wells, 1 = unselective
# [10] = viability loss with induced miR-34 in A549 – imaging, A549 dox-inducible miR-34, nuclei and caspase counts, primary screen (AID 1347080); details: A549 miR-34 inducible, Hoechst nuclei count, 48 h
# [11] = MELAS cybrid and Rieske KO viability enhancers – cell-based, MELAS cybrids, Rieske KO mouse fibroblasts, CellTiter-Glo, primary screen (AID 1508586;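 active means mean z-score across replicates of 1.96 or higher in either the MELAS or the Rieske mutant cell line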;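 further: z relative to plate mean and SD of compound and empty wells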); details: low glucose
# [12] = growth inhibition, single agent or in combination, cell-based, chromothripsis tumors, cisplatin or BGB combos (AID 1671449; in the data active means inhibition above about 80%;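 further: cells exposed for 96 hours; 0% = vehicle DMSO and 100% = killing by high DMSO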); details: LFS_MB_P medulloblastoma cells
# [13] = growth inhibition, single agent and combos, cell-based, chromothripsis tumors, cisplatin or BGB combos (AID 1671450; in the data active means inhibition above about 80%;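 further: cells exposed to compound for four days; 0% = vehicle DMSO and 100% = cell killing by high DMSO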); details: HDN33 neuroblastoma cells, stronger effect = higher value
# [14] = growth inhibition, single agents and combos, ICB984, cell-based, cisplatin or BGB combos, synergistic combos for chromothripsis tumors (AID 1671451; call rule not given here;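 further: cells exposed for 96 hours before readout; 0% = vehicle DMSO and 100% = killing by high DMSO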); details: ICB984 medulloblastoma cells, drug combinations, stronger effect = higher value
# [15] = growth inhibition, single agents and combos, HTB85, cell-based, BGB or cisplatin IC20 combos, synergistic combos for chromothripsis tumors (AID 1671453; in the data active means inhibition above about 80%;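 further: cells exposed for 96 hours before readout; 0% = vehicle DMSO and 100% = high DMSO killing control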); details: HTB85 osteosarcoma cells, drug combinations, stronger effect = higher value
# [16] = growth inhibition, MDA-MB-436, cell-based, BGB or cisplatin combos, synergistic combos for chromothripsis tumors (AID 1671458; call rule not given here;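 further: cells exposed for 96 hours; 0% = vehicle DMSO and 100% = killing by high DMSO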); details: MDA-MB-436 breast carcinoma growth inhibition, drug combinations, stronger effect = higher value
# [17] = target: NAD(+) hydrolase SARM1 (Homo sapiens) (UniProt Q6SZW1); assay: blocking NAD cleavage by SARM1 SAM-TIR – cell lysate, NAD-Glo luminescence (AID 1508614;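 active means compound whose remaining NAD level is above about 45 nM, limit read from the data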); details: SAM-TIR HEK293T lysate NADase, at 1 µM, stronger effect = higher value
# [18] = compounds altering viability of human ES cells (AID 493140; call rule not given here;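 further: cells exposed to compounds for four days before counting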); details: human embryonic stem cell survival screen; stronger effect = higher value
# [19] = P. berghei load reduction in hepatocytes – cell-based, HepG2, luciferase luminescence, HepG2 viability, primary screen (AID 624349; in the data active means parasite load remaining mostly below about 12%, no sharp cut-off; inactive means mostly above about 10%;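 further: 100% = mean of DMSO negative control wells on the same plate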); details: P. berghei liver stage in HepG2, luciferase luminescence, concentration not given here; parasite load remaining: stronger effect = lower value; viability: measured here: HepG2 viability without parasites
# [20] = measured here: epithelial PC-3E GFP cell survival
# [21] = measured here: mesenchymal TEM4-18 mCherry cell survival
# [22] = stronger effect = lower value, cell number ratio, induced over uninduced
# [23] = measured here: relative caspase fold change +Dox/-Dox
# [24] = measured here: total cells with miR-34 induction, stronger effect = lower value
# [25] = measured here: total cells without miR-34 induction
# [26] = MELAS cybrid survival, CellTiter-Glo 48 h, stronger effect = higher value
# [27] = Rieske KO mouse fibroblast survival, CellTiter-Glo 72 h
# Sequence of NAD(+) hydrolase SARM1 (Homo sapiens) (Q6SZW1 whole entry, looked up): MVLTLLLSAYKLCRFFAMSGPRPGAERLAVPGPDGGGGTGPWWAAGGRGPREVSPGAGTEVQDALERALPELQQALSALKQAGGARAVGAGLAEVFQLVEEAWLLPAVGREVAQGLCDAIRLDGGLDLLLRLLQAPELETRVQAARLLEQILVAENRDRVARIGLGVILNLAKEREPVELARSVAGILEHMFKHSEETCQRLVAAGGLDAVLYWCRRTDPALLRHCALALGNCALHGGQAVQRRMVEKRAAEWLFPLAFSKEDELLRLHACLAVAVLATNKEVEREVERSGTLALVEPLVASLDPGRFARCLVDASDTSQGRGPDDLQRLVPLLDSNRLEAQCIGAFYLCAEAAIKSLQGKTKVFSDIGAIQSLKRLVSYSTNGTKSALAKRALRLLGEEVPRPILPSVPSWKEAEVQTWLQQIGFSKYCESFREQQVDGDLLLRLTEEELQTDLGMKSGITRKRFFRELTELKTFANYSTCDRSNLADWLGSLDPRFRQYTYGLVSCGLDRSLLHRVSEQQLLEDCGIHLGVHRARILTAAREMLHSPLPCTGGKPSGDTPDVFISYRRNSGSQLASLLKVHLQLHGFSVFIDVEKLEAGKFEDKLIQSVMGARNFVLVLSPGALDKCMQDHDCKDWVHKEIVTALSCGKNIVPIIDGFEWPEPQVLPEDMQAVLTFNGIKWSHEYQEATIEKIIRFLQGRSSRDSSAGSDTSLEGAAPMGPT
smiles,measurement,setting,value
CNC1CCCN(c2c(F)cc3c(=O)c(C(=O)O)cn(C4CC4)c3c2OC)C1 (stereo not given),nuclear beta-catenin stimulation,[1]; at 10 µM,-0.1% (inactive)
same,nuclear beta-catenin stimulation,"[1]; stimulation, at 2 µM",0%
same,insulin secretion stimulation,[2],5.75% (inactive)
same,viability decrease,[3],42.9% (inactive)
same,tube area decrease,[4],-9% (inactive)
same,GLP1 secretion stimulation,[5],1.4% (inactive)
same,inhibition of viability,[6],10.1% (inactive)
same,viability decrease (inhibition),[7],6% (inactive)
same,viability decrease (inhibition),[8],-25.9% (inactive)
same,red/green cell ratio (normalised),[9],1.13 (inactive)
same,normalised cell number,[9]; [20],1.05
same,normalised cell number,[9]; [21],1.18
same,fold change,[10]; [22],0.938 (inactive)
same,fold change,[10]; [23],0.74
same,cell count,[10]; [24],8330
same,cell count,[10]; [25],8880
same,z-score,[11]; [26],-0.145 (inactive)
same,z-score,[11]; [27],0.59
same,inhibition,"[12]; at 0.5 µM, stronger effect = higher value",6.49% (inactive)
same,inhibition,"[12]; measured here: combination with BGB IC20, at 0.005 µM",-28.5%
same,inhibition,"[12]; measured here: combination with BGB IC40, at 0.005 µM",-37.4%
same,inhibition,"[12]; measured here: combination with BGB IC40, at 0.05 µM",-26.1%
same,inhibition,"[12]; measured here: combination with cisplatin, at 0.5 µM, stronger effect = higher value",1.25%
same,inhibition,"[12]; measured here: combination with cisplatin, at 5 µM, stronger effect = higher value",-35.3%
same,inhibition,"[13]; BGB combo, at 5 µM",-29.7%
same,inhibition,[13]; at 0.5 µM,-41% (inactive)
same,inhibition,"[13]; cisplatin combo, at 5 µM",-60.5%
same,inhibition,"[13]; measured here: with BGB IC20 combination, at 0.5 µM",-39.7%
same,inhibition,"[13]; measured here: with cisplatin IC20 combination, at 0.5 µM",-37.4%
same,inhibition,"[13]; single agent, at 5 µM",-52%
same,inhibition,"[14]; BGB IC20 combo, at 0.005 µM",-26.8%
same,inhibition,"[14]; BGB IC40 combo, at 0.005 µM",-20.1%
same,inhibition,"[14]; BGB IC40 combo, at 0.05 µM",-26.3%
same,inhibition,[14]; at 0.5 µM,-21.9% (inactive)
same,inhibition,"[14]; cisplatin combo, at 0.05 µM",-26.3%
same,inhibition,"[14]; cisplatin combo, at 0.5 µM",-35.1%
same,inhibition,"[14]; cisplatin combo, at 5 µM",-31.2%
same,inhibition,"[14]; measured here: 5 uM single agent, at 5 µM",-13.6%
same,inhibition,[15]; at 0.5 µM,-23.2% (inactive)
same,inhibition,"[15]; measured here: with BGB IC20, at 0.5 µM",-35.9%
same,inhibition,"[15]; measured here: with BGB IC20, at 5 µM",-27.5%
same,inhibition,"[15]; measured here: with cisplatin IC20, at 0.5 µM",-20.5%
same,inhibition,"[15]; measured here: with cisplatin IC20, at 5 µM",-18.5%
same,inhibition,"[15]; single agent, at 5 µM",-28.7%
same,inhibition,[16]; at 0.5 µM,-22.5% (inactive)
same,inhibition,"[16]; measured here: BGB combination, at 0.5 µM",-19.9%
same,inhibition,"[16]; measured here: BGB combination, at 5 µM",-19.5%
same,inhibition,"[16]; measured here: cisplatin combination, at 0.5 µM",-36.1%
same,inhibition,"[16]; measured here: cisplatin combination, at 5 µM",-11.6%
CC(S)C(=O)NCC(=O)O (stereo not given),nuclear beta-catenin stimulation,[1]; at 10 µM,-0.5% (inactive)
same,nuclear beta-catenin stimulation,"[1]; stimulation, at 2 µM",0.7%
same,insulin secretion stimulation,[2],-0.8% (inactive)
same,viability decrease,[3],-7.03% (inactive)
same,tube area decrease,[4],17.7% (inactive)
same,GLP1 secretion stimulation,[5],-1.7% (inactive)
same,inhibition of viability,[6],-7.95% (inactive)
same,viability decrease (inhibition),[7],46.8% (inactive)
same,viability decrease (inhibition),[8],0.37% (inactive)
same,red/green cell ratio (normalised),[9],0.9 (inactive)
same,normalised cell number,[9]; [20],1.06
same,normalised cell number,[9]; [21],0.94
same,fold change,[10]; [22],0.956 (inactive) and 0.886 (inactive)
same,fold change,[10]; [23],0.809 and 0.891
same,cell count,[10]; [24],8410 and 8420
same,cell count,[10]; [25],8800 and 9500
same,z-score,[11]; [26],-0.286 (inactive)
same,z-score,[11]; [27],0.558
same,remaining NAD,[17],10 nM (inactive)
CN(C)CCN(Cc1ccc(Cl)cc1)c1ccccn1,survival,[18],0.25 (inactive)
same,parasite load remaining,[19],93.8% (inactive)
same,viability,[19],98.9%
same,nuclear beta-catenin stimulation,[1]; at 10 µM,1.9% (inactive)
same,nuclear beta-catenin stimulation,"[1]; stimulation, at 2 µM",1.4%
same,insulin secretion stimulation,[2],88.8% (active)
same,viability decrease,[3],-112% (inactive)
same,tube area decrease,[4],-2% (inactive)
same,GLP1 secretion stimulation,[5],7% (inactive)
same,inhibition of viability,[6],30.7% (inactive)
same,viability decrease (inhibition),[7],41.9% (inactive)
same,viability decrease (inhibition),[8],2.4% (inactive)
same,red/green cell ratio (normalised),[9],0.8 (inactive)
same,normalised cell number,[9]; [20],1.16
same,normalised cell number,[9]; [21],0.92
same,fold change,[10]; [22],0.853 (inactive)
same,fold change,[10]; [23],1.28
same,cell count,[10]; [24],7570
same,cell count,[10]; [25],8880
same,z-score,[11]; [26],-0.0317 (inactive)
same,z-score,[11]; [27],-0.776
same,remaining NAD,[17],10 nM (inactive)
